rCAG binder = r(CAG) repeat RNA binding; TO-PRO-1 dye displacement fluorescence; inhibition, % at 3 µM; actives 1.3% (n = 370,000); AID 651821;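 active = inhibition above the plate cutoff, the mean of all test compounds on that plate plus 3 SD, cut at about 35% in these data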;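 also: 0% = DMSO alone and 100% = 100 µM mitoxantrone as full dye displacement; higher means more dye released from RNA so lower well fluorescence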
sPLA2-III inh = Inhibits HGIII-sPLA2 liposome hydrolysis, primary screen. inhibition, % at 12.2 µM. QFRET BODIPY PC-A2 liposome hydrolysis, fluorescence. AID 743126. actives 0.56% (n = 370,000). Q9NZ20;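 active = inhibition above mean plus 3 SD of compounds lying within the high and low control bounds, cut at about 19% in these data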;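 also: 0% = median of test compound wells and 100% = no enzyme DMSO wells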
Target sequence (Q9NZ20 whole entry, looked up): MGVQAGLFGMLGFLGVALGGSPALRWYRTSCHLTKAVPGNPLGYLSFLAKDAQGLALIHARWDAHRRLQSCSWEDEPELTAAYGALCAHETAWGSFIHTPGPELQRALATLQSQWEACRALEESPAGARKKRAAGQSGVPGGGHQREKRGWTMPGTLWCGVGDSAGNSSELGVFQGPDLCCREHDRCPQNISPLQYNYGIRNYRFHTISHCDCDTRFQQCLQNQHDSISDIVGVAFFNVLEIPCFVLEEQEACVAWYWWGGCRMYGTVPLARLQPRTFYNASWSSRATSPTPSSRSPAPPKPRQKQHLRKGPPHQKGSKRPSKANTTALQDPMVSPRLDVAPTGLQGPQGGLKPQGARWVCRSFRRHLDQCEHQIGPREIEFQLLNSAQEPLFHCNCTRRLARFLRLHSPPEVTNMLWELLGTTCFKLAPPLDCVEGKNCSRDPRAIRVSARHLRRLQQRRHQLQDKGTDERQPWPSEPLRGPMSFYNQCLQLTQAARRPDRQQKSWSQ
MsrA inhibitor = inhibits bovine methionine sulfoxide reductase A; purified bovine MsrA, absorbance read-out; inhibition, % at 15.5 µM; actives 0.75% (n = 360,000); in the data active = inhibition above about 4.5%;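 also: 0% = vehicle wells with enzyme and 100% = reference inhibitor wells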
MsrA act = activates bovine MsrA enzyme. activation, % at 10.6 µM. actives 0.3% (n = 360,000). AID 602163. purified bovine MsrA, absorbance read-out; in the data active = activation above about 7.5%;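 also: 0% = vehicle and 100% = reference activator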
MsrA activ conf = bovine methionine sulfoxide reductase A activation confirmed; shares compounds with MsrA act; purified bovine MsrA, absorbance read-out; activation, % at 10.6 µM; actives 12% (n = 1,000); in the data active = activation above about 4%;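 also: enzyme coupled to thioredoxin and thioredoxin reductase with NADPH; 0% = vehicle wells and 100% = reference activator wells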
Starred values were filed as active, the others as inactive; i = inactive; / = no result shown. A selection: hits, their analogues and other compounds. The true share with any hit is near 2.8%.

SMILES | rCAG binder | sPLA2-III inh | MsrA inhibitor | MsrA act | MsrA activ conf
Cc1cc(C(=O)CN2C(=O)NC3(CCCc4sccc43)C2=O)c(C)n1-c1ccc(Cl)cc1 (configuration not stated) | 4 | -1 | -1 | -2 | /
CC(OC(=O)c1cccc(S(=O)(=O)N2CCCCC2)c1)C(=O)NC1CCCCC1C (configuration not stated) | -4 | -2 | -1 | 21* | 0
COC(=O)c1cc(C)nc2c1c(C)nn2-c1ccccc1 | 1 | 10 | 0 | 13* | 1
CCOc1ccc(S(=O)(=O)N2CCCC(C(=O)NCc3cccnc3)C2)cc1 (configuration not stated) | -6 | -1 | -1 | 8.9* | -2
COc1cc(NC(=O)Nc2ccccc2)c(OC)cc1NC(=O)CN1CCCCC1 | 3 | -18 | 0 | 2 | /
Cc1ccc(S(=O)(=O)N2[C@@H](c3ccc(Br)cc3)C(C(=O)O)=CC[C@H]2c2cccc(C)c2)cc1 | 5 | -1 | 0 | -4 | /
CC1CCCN(C(=O)COC(=O)/C=C/c2ccc(C(F)(F)F)cc2)C1 (configuration not stated) | -3 | 2 | 0 | 8.7* | -1
Cc1ccc(NC(=O)C(C)OC(=O)c2ccc(NC(=O)CC#N)cc2)cc1S(=O)(=O)N1CCOCC1 (configuration not stated) | 28 | -52 | -1 | 9.5* | -2
CC(=O)Nc1ccc(C(=O)OCC(=O)c2cccc([N+](=O)[O-])c2)cc1 | 6 | -25 | -1 | 8.4* | -1
COC(=O)CNC(=O)COC(=O)/C=C/c1ccc2ccccc2n1 | -6 | 1 | 2 | 8.7* | -3
COc1ccc(S(=O)(=O)NCc2ccc(C(=O)O)cc2)cc1 | -2 | 9 | 1 | 7.9* | -2
Cc1ccc(C(=O)NCC(=O)OCC(=O)c2ccc(C)c([N+](=O)[O-])c2)cc1 | 2 | -11 | 1 | -3 | /
O=[N+]([O-])c1ccc2[nH]c(O)c(N=NC3CCS(=O)(=O)C3)c2c1 (configuration not stated) | -3 | -1 | 2 | -2 | /
Cc1ccc(NC(=O)CC(O)(C(F)(F)F)C(F)(F)F)c(Br)c1 | 0 | -2 | 0 | 0 | /
S=c1[nH]nc(-c2n[nH]c3c2CCC3)n1N=Cc1c[nH]c2ccccc12 | 13 | 1 | / | / | /
O=C(NC(=S)Nc1cccc([N+](=O)[O-])c1)c1ccco1 | 1 | 0 | 0 | 4 | /
CCOc1ccc(N(CC(=O)Nc2ccc(CC)cc2)S(=O)(=O)c2c(C)[nH]c(=O)[nH]c2=O)cc1 | 34 | -23 | 2 | -1 | /
Cc1nnc(N/N=C/c2ccc([N+](=O)[O-])cc2)n1N | 1 | 13 | 2 | 21* | -3
O=C(NNC(=O)c1cc2ccccc2cc1O)Nc1ccc(F)cc1F | 15 | 16 | 0 | -7 | /
CCCCOc1ccccc1C1NC(=O)NC(C)=C1C(=O)OCc1ccco1 (configuration not stated) | -1 | 3 | 1 | 8.9* | 0
COc1cc(OC)cc(C(=O)NC2CCN(CC(=O)Nc3cccc4ccccc34)CC2)c1 | 2 | -13 | 1 | 8.9* | -1
CN1CCN(NC(=S)NC2CCCC2)CC1 | -1 | 5 | 0 | 7.9* | 3
O=C(NNC(=O)c1ccccc1O)c1ccc(Cl)cc1 | 0 | 2 | 1 | -4 | /
Cc1cc(C)c2cc(CN(Cc3nnnn3C3CCCCC3)CC3CCCO3)c(=O)[nH]c2c1 (configuration not stated) | 0 | -2 | 0 | -1 | /
CC(C)c1ccc(-c2noc(C3CCCN(C(=O)c4ccc(F)cc4F)C3)n2)cc1 (configuration not stated) | 14 | -17 | -1 | 2 | /
SMILES | rCAG binder | sPLA2-III inh | MsrA inhibitor | MsrA act | MsrA activ conf
CCOC(=O)c1cc2c(=O)n3ccccc3nc2n(CCOC)c1=NC(=O)C(C)(C)C | -8 | 1 | 0 | 8.2* | 0
O=c1[nH]c(=S)[nH]cc1Oc1ccc(Cl)cc1Cl | 6 | 5 | 0 | 8.8* | 4.7*
CNC(=S)NNC(=O)c1sc2cc(C(F)(F)F)cnc2c1-c1ccccn1 | 0 | 14 | 1 | -4 | /
COc1ccc(NC(=O)N(C)C[C@H]2OCCCC[C@@H](C)Oc3ccc(NC(=O)c4ccccc4)cc3C(=O)N([C@H](C)CO)C[C@@H]2C)cc1 | 13 | 3 | 0 | 11* | -2
COc1ccc(-c2noc(CSc3nnc(-c4ccncc4)n3-c3ccc(F)cc3)n2)cc1OC | -3 | 3 | 2 | 18* | 0
CCCOC(c1ccccc1)(c1ccc(C(F)(F)F)cc1)C(Oc1nc(C)cc(C)n1)C(=O)O (configuration not stated) | 30 | -11 | -1 | 1 | /
Cc1csc(NC(=O)c2cc(C)nc3ccccc23)n1 | 0 | -2 | 1 | -6 | /
CCN(CC)S(=O)(=O)c1cccc(NC(=O)CNc2cccc(S(=O)(=O)N3CCOCC3)c2)c1 | / | / | / | -3 | /
OC12CCCCC1C(c1ccc3c(c1)OCO3)N(Cc1ccc(F)cc1)CC2 (configuration not stated) | 1 | -10 | 0 | 9.5* | 0
Cc1cc(NC(=O)CCCC(=O)OCC(F)(F)C(F)F)cc(C)c1C(=O)O | 4 | -3 | -1 | 8.3* | -3
O=C(NNC1=Nc2ccccc2SC1)c1ccc(F)cc1 | 2 | 7 | -2 | 7.7* | -2
Cc1ccc(OCC(=O)N/N=C\c2c(C)[nH]n(-c3ccccc3)c2=O)c([N+](=O)[O-])c1 | 31 | -15 | 2 | 11* | -1
CN(C)c1ccc(C=c2c3cc(O)ccc3n3c2cc(-c2ccccc2)[n+]3C)cc1 | 25 | -3 | 2 | 17* | 8.1*
COc1cccc(C(O)c2cnc(C(C)C)n2C)c1OC (configuration not stated) | -2 | -2 | -1 | -7 | /
Cc1cc(Cl)cc2sc(=S)[nH]c12 | 3 | 0 | 0 | 8.2* | 2
Cc1cc(C)n(-c2ccc(C(=O)Nc3ccc4c(c3)OCO4)cc2)n1 | -3 | -3 | 1 | 8.4* | -6
CC(=O)Nc1ccccc1NC(=O)C/C(C)=N/NC(=O)C(=O)Nc1cccc(Cl)c1C | 4 | -3 | 0 | 0 | /
CCCCC[C@@H]1C=C(C(=O)O)[C@H](c2ccc(CC)cc2)N1S(=O)(=O)c1ccc(C)cc1 | 8 | 4 | 1 | -4 | /
Cc1c(NC(=O)C(C)N2C(=O)C3CCCCC3C2=O)c(=O)n(-c2ccccc2)n1C (configuration not stated) | -2 | 5 | 0 | 10* | -2
Cc1ccc(-c2csc3ncnc(SCC(=O)c4ccc5c(c4)OCCO5)c23)cc1 | 8 | 2 | -1 | -2 | /
O=c1ccc2ccc(O[C@@H]3O[C@H](CO[C@@H]4OC[C@](O)(CO)[C@H]4O)[C@@H](O)[C@H](O)[C@H]3O)cc2o1 | 11 | -5 | 0 | -4 | /
CCCCOC(=O)Nc1ccc(S(=O)(=O)Nn2cnnc2)cc1 | 2 | 4 | -1 | -2 | /
O=C(Nc1scc(-c2ccc(Br)cc2)c1C(=O)O)c1ccccc1F | 25 | -8 | 0 | 3 | /
CCOC(=O)c1sc(=S)n(-c2ccccc2OC)c1N | -1 | 4 | 3 | 8.4* | -6
CCOc1ccc(N)c(SSc2cc(OCC)ccc2N)c1 | 12 | 3 | 1 | 0 | /
COc1cc(-c2nc(=S)[nH][nH]2)cc(OC)c1OC | 3 | -4 | -1 | 8.1* | 4.8*
COCCNC(=O)C(C)OC(=O)C1=Cc2ccccc2OC1 (configuration not stated) | -3 | -2 | 0 | -9 | /
CCCCn1c(-c2csc3c2CCC(C)C3)n[nH]c1=S (configuration not stated) | -1 | -7 | -1 | 0 | /
